The nature of assay [1]: Primary qHTS for inhibitors of nuclear receptor binding SET domain protein 2 (NSD2) in an isogenic RCH-ACV NSD2 p.E1099K mutant (9B) (AID 1645876). Further: nearly all actives have a fitted effect of over 70% in size. Further: potency means the concentration at half of the fitted maximal effect. For orientation: In qHTS, concentration-response curves come from the screen itself.
Assay [2] is described as follows: Primary qHTS for inhibitors of nuclear receptor binding SET domain protein 2 (NSD2) in an RCH-ACV wild type WT cells (2C) (AID 1645877). Further: nearly all actives have a fitted effect of over 70% in size. Further: potency means the concentration at half of the fitted maximal effect.
The nature of assay [3]: NCATS anti-infectives library activity on HEK293 viability as a counter-qHTS vs the C. elegans viability qHTS (AID 1745854). Further: on the % scale 0 is the no-effect control and ±100 the full control effect. In short, it runs like this: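 Cytotoxicity counter-screen to a worm viability qHTS: CellTiter-Glo luminescence read 10 min after reagent addition. Compounds (final up to 41.7 uM, a 1:5 dilution series) incubated 24 hr at 37C with 1,500 HEK293 cells per well; digitonin control.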

The target of assay [4] is Glutathione peroxidase 1 (Homo sapiens) (UniProt P07203). In words: Primary qHTS Assay for Inhibitors of Recombinant Selenoprotein Glutathione Peroxidase 1 (GPX1) (AID 1845191). Further: nearly all actives have a fitted effect of over 65% in size. In short, it runs like this: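 GR-coupled readout: NADPH consumption tracked by fluorescence, ex 340/em 450 nm, at t=0 and after 15 min at RT. Final mix 10 nM GPX1, 1 mM GSH, 0.5 mM CHP, 0.5 mM NADPH, 100 nM GR, 0.01% BSA, following 30 min enzyme–compound preincubation.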

Assay [5] in a line: qHTS drug screen for cell cycle checkpoint inhibitors in PARPi-resistant BRCA-mutant ovarian cancer cell lines. (AID 1963452; calls by dose curve). Conditions: PEO1/OlaR viability, CellTiter-Glo luminescence, 96 h; for Z-AUC: stronger effect = lower value. In short, it runs like this: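 PEO1, PEO4 and PEO1/OlaR ovarian cancer cells, 600 per well, exposed 96 h at 37C to a dilution series. Viability read by CellTiter-Glo luminescence, normalized to DMSO and empty wells; activity summarized as Z-AUC.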

Assay [6] concerns the target Phospholipid hydroperoxide glutathione peroxidase GPX4 (Homo sapiens) (UniProt P36969). In words: Primary qHTS Assay for Inhibitors of Recombinant Selenoprotein Glutathione Peroxidase 4 (GPX4) (AID 1845192). Further: nearly all actives have a fitted effect of over 65% in size. Particulars: outcome: dose series up to 50 µM unless noted. In short, it runs like this:
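Steps: GPX4 plus compound, 30 min RT; add GR/GSH/NADPH master mix; start with cumene hydroperoxide; read 340/450 nm fluorescence at 0 and 15 min. Finals were 200 nM GPX4, 1 mM GSH, 0.5 mM CHP, 0.5 mM NADPH, 100 nM GR.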

Setting [7] is: measured here: PEO1 parental Z-AUC.

Records with an inconclusive call do not appear. Activity calls are given as the source filed them. Unless noted, the call rests on the fitted dose curve; in most records, active means well fitted curve in the direction sought with a large enough effect; inconclusive means small, poorly fitted or top-dose-only effect, or another doubt; inactive means no such curve, though single readings can be large; an effect the other way counts as inactive or inconclusive.

Chain of Phospholipid hydroperoxide glutathione peroxidase GPX4 (Homo sapiens) (P36969 whole entry, looked up): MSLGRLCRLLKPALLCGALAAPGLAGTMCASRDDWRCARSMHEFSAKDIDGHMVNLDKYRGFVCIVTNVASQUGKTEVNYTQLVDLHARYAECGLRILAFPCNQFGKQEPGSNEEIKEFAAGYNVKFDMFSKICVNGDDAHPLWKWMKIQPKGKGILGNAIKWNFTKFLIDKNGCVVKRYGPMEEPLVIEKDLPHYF
Chain of Glutathione peroxidase 1 (Homo sapiens) (P07203 whole entry, looked up): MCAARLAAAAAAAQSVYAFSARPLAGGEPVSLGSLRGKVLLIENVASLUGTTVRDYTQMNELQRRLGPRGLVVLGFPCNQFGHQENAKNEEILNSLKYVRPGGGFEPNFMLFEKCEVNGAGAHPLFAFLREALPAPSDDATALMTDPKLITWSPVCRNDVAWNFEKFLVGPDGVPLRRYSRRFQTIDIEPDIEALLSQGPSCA

Turning to `CNC(=O)[C@@H](NC(=O)[C@H](CC(C)C)[C@H](O)C(=O)NO)C(C)(C)C`, the Potency in assay [1] was 18.6 µM (active); in assay [2], 13.2 µM (active). For the same compound, the Potency entry in assay [3] and in assay [4] was “inactive” throughout. Besides, the figures for the Z-AUC in assay [5], in assay [5] (setting [7]) and in assay [5] (measured here: PEO4 Z-AUC) were 1.14 (inactive), 0.454 and 0.976, respectively.
As for `CN(C)C(N)=NC(=N)N`, in assay [4], the Potency result was “inactive”. Also, in assay [5], the compound was called inactive.
For `CCS(=O)(=O)N1CCC(C(C)n2c(C)c(C(=O)NCc3c(OC)cc(C)[nH]c3=O)c3ccccc32)CC1` (stereo not drawn), the Potency entry in assay [1], in assay [4] and in assay [6] was “inactive” in each case. Also, the Z-AUC is 1.37 (inactive) in assay [5], 0.975 in assay [5] (setting [7]) and 0.959 in assay [5] (measured here: PEO4 Z-AUC).
For `CC(C)(O)[C@H]1CC[C@@](C)([C@H]2[C@@H](O)C[C@@]3(C)[C@@H]4C[C@H](O[C@@H]5O[C@H](CO)[C@@H](O)[C@H](O)[C@H]5O)[C@H]5C(C)(C)[C@@H](O[C@@H]6OC[C@@H](O)[C@H](O)[C@H]6O)CC[C@@]56C[C@@]46CC[C@]23C)O1`, the Potency result in assay [1], in assay [2], in assay [4] and in assay [6] was “inactive” throughout. In addition, the Z-AUC in assay [5] is -0.0384 (inactive); in assay [5] (setting [7]) it was 1.82; in assay [5] (measured here: PEO4 Z-AUC), 1.68.
For the compound `C[C@@]1(c2ncncc2F)NC(=O)c2cc(-c3cn[nH]c3)ccc21`, the Potency in assay [1] and in assay [2] was 14.8 µM (active) each time. Also, the Potency entry in assay [4] and in assay [6] was “inactive” in each case. Further, the Z-AUC in assay [5] is -0.499 (inactive); in assay [5] (setting [7]) it was -0.528; in assay [5] (measured here: PEO4 Z-AUC) it was -0.372.
As to `CN(C)CCOc1ccc(-c2nc(-c3ccc4c(c3)CC/C4=N\O)c(-c3ccncc3)[nH]2)cc1`, the Potency in assay [1] was 16.6 µM (active); in assay [2], 10.5 µM (active). The Potency result in assay [4] and in assay [6] was “inactive” each time.

For the origin of these results see PubChem BioAssay (NCATS).
